Outcome and AC50 data for 16 molecules are collected here from PubChem BioAssay (EPA / NIEHS).

Read-out in assay [1]: Human Leukocyte Antigen - DR isotype (HLADR), HLA-DRA (gene 3122)
In words: BSK_CASM3C_HLADR: BioMAP Diversity Plus: CASM3C Assay for Human Leukocyte Antigen - DR isotype (HLADR) Biomarker Activity (AID 2283043).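 Note: cell-surface HLA-DR protein level quantified by ELISA.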 The conditions noted are these: primary human coronary artery smooth muscle cells; actives raise or lower the signal.

Read-out in assay [2]: Macrophage colony-stimulating factor (MCSF), CSF1 (gene 1435)
In words: BSK_CASM3C_MCSF: BioMAP Diversity Plus: CASM3C Assay for Macrophage colony-stimulating factor (MCSF) Biomarker Activity (AID 2283044).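 Note: M-CSF protein amount quantified by ELISA after 24 h exposure.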 The settings on record: primary human coronary artery smooth muscle cells; actives raise or lower the signal.

Read-out in assay [3]: Low-density lipoprotein receptor (LDLR), LDLR (gene 3949)
In words: BSK_CASM3C_LDLR: BioMAP Diversity Plus: CASM3C Assay for Low-density lipoprotein receptor (LDLR) Biomarker Activity (AID 2283045).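 Note: LDLR protein level on the cell surface quantified by ELISA.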 The settings on record: primary human coronary artery smooth muscle cells; actives raise or lower the signal.

Read-out in assay [4]: Monocyte Chemoattractant Protein-1 (MCP1), CCL2 (gene 6347)
The assay can be described thus: BSK_CASM3C_MCP1: BioMAP Diversity Plus: CASM3C Assay for Monocyte Chemoattractant Protein-1 (MCP1) Biomarker Activity (AID 2283046).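 Note: MCP-1 level quantified by ELISA 24 h after dosing.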 The settings on record: primary human coronary artery smooth muscle cells; actives raise or lower the signal.

Assay [5] can be described thus: BSK_CASM3C_Proliferation: Cell Proliferation Assessment in the BioMAP Diversity Plus: CASM3C Assay (AID 2283047).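 Note: sulforhodamine B total protein stain as relative cell number at 560 nm; sub-confluent cells exposed 48 h before staining; fitted both ways against DMSO so gain or loss of cell number.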 The settings on record: primary human coronary artery smooth muscle cells.
Read-out in assay [6]: Monokine induced gamma interferon (MIG), CXCL9 (gene 4283)
The assay can be described thus: BSK_CASM3C_MIG: BioMAP Diversity Plus: CASM3C Assay for Monokine induced gamma interferon (MIG) Biomarker Activity (AID 2283048).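 Note: MIG protein level measured by ELISA.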 The conditions noted are these: primary human coronary artery smooth muscle cells; actives raise or lower the signal.

Read-out in assay [7]: serum amyloid A (SAA), SAA1 (gene 6288)
The assay can be described thus: BSK_CASM3C_SAA: BioMAP Diversity Plus: CASM3C Assay for serum amyloid A (SAA) Biomarker Activity (AID 2283049).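 Note: SAA protein level quantified by ELISA.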 The settings on record: primary human coronary artery smooth muscle cells; actives raise or lower the signal.

Assay [8] in a line: BSK_CASM3C_SRB: Viability Assessment in the BioMAP Diversity Plus: CASM3C Assay (AID 2283050).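 Note: total protein by SRB staining as cytotoxicity measure in parallel cultures; cells exposed to compound for 24 h.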 The settings on record: primary human coronary artery smooth muscle cells.
Read-out in assay [9]: Thrombomodulin, THBD (gene 7056)
In words: BSK_CASM3C_Thrombomodulin: BioMAP Diversity Plus: CASM3C Assay for Thrombomodulin Biomarker Activity (AID 2283051).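 Note: thrombomodulin protein level measured by ELISA 24 h after dosing.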 The settings on record: primary human coronary artery smooth muscle cells; actives raise or lower the signal.

Read-out in assay [10]: Tissue Factor, F3 (gene 2152)
The assay can be described thus: BSK_CASM3C_TissueFactor: BioMAP Diversity Plus: CASM3C Assay for Tissue Factor Biomarker Activity (AID 2283052).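 Note: cell surface tissue factor protein level read by ELISA.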 The settings on record: primary human coronary artery smooth muscle cells; actives raise or lower the signal.

“And” between values parts separate entries of the source, which are not always exact repeats. Identical values can stand only once. The source holds several records for some structures; these can differ, active in one and inactive in another. The source made the active and inactive calls. Rule for the calls: active = hit-call score of the fitted dose curve at least 0.9, where 1 is the maximum; inactive = score below 0.9.

With `COc1ccc([N+](=O)[O-])cc1N`, the result in assay [1], in [2], in assay [3], in assay [4], in [5] and in [6] was inactive. Further, the result in assay [7], in assay [8], in assay [9] and in [10] was inactive.

As to `CCCCOCCO`, the result in assay [1], in [2], in [3], in assay [4], in assay [5] and in assay [6] was inactive. Further, the result in [7], in assay [8], in assay [9] and in assay [10] was inactive.

As to `CN1CCC[C@H]1c1cccnc1`, the result in [1], in assay [2], in assay [3], in assay [4], in assay [5] and in [6] was inactive. Moreover, the outcome in [7], in assay [8], in [9] and in [10] was inactive.

With `CC(O)CO` (stereo not given), the result in [1], in assay [2], in [3], in assay [4], in assay [5] and in assay [6] was inactive. Besides, the result in [7], in [8], in assay [9] and in [10] was inactive.

On to `OCCC(F)(F)C(F)(F)C(F)(F)C(F)(F)C(F)(F)C(F)(F)C(F)(F)C(F)(F)F`, for which the half-maximal activity concentration (AC50) in [1] was 20 µM (active) and 27.5 µM (active) and 18.9 µM (active); in assay [2], 38.6 µM (active) and 30 µM (active); in assay [3] it was 58.8 µM (active) and 55.4 µM (active); in assay [4], 48.6 µM (active) and 47.4 µM (active); in [5], 20 µM (active) and 22.5 µM (active) and 21.8 µM (active); in assay [6] it was 46.4 µM (active) and 46.8 µM (active). Further, the AC50 was 43 µM (active) and 37.9 µM (active) in assay [7]; 48.7 µM (active) and 40.5 µM (active) in assay [8]; 30 µM (active) and 18.4 µM (active) in [10]. Besides, the outcome in [2], in [3], in [4], in assay [6], in [7] and in [8] was inactive. Besides, the result in [9] and in assay [10] was inactive.

Turning to `c1ccc2cc3c(ccc4ccccc43)cc2c1`, the outcome in assay [1], in [2], in assay [3], in [4], in assay [6] and in [7] was inactive. The result in assay [8] and in assay [10] was inactive. Also, the results for the AC50 in assay [5] and in assay [9] were 3.12 µM (active) and 2.24 µM (active), respectively.

Take `COCC(C)OCC(C)O` (stereo not given): the result in assay [1], in [2], in assay [3], in assay [4], in assay [5] and in assay [6] was inactive. The result in [7], in assay [8], in [9] and in assay [10] was inactive.

Consider `Oc1cc2ccccc2c2ccccc12`, for which the AC50 was 7.47 µM (active) in assay [1]; 8.24 µM (active) in assay [2]; 10.1 µM (active) in [3]; 11.4 µM (active) in [4]; 10.5 µM (active) in [5]; 11.9 µM (active) in assay [6]. Moreover, the AC50 in [7] was 11.3 µM (active); in assay [8], 11.2 µM (active); in assay [10], 10.5 µM (active). Also, in [9], the result was inactive.

Turning to `C=C(C)C(=O)OCCC(F)(F)C(F)(F)C(F)(F)C(F)(F)C(F)(F)C(F)(F)F`, the AC50 in [1] is 20 µM (active); in assay [3], 12.1 µM (active); in assay [5], 13.5 µM (active). Moreover, the outcome in assay [1], in assay [2], in assay [3], in [4], in assay [5] and in assay [6] was inactive. Besides, the result in assay [7], in assay [8], in assay [9] and in assay [10] was inactive.

As for `CCCCC(CC)COC(=O)CCCCC(=O)OCC(CC)CCCC` (stereo not given), the result in [1], in [2], in assay [3], in [4], in [5] and in assay [6] was inactive. The outcome in assay [7], in assay [8], in assay [9] and in assay [10] was inactive.

Consider `CCC(=C(c1ccc(O)cc1)c1ccc(OCCN(C)C)cc1)c1ccccc1`, for which the AC50 was 17.4 µM (active) in assay [1]; 18.4 µM (active) in [2]; 22.7 µM (active) in [3]; 24 µM (active) in assay [4]; 9.11 µM (active) in [5]; 24.8 µM (active) in assay [6]. The AC50 in assay [7] was 22.8 µM (active); in assay [8] it was 22.2 µM (active); in assay [10] it was 15.8 µM (active). In addition, in assay [9], the result was inactive.

As for `CC(C)CCCCCCOC(=O)CCCCC(=O)OCCCCCCC(C)C`, the result in [1], in [2], in assay [3], in assay [4], in assay [5] and in assay [6] was inactive. For the same molecule, the result in assay [7], in assay [8], in assay [9] and in assay [10] was inactive.

Take `CCCCCCCCCCCCCC[N+](C)(C)C`: the AC50 in assay [1] is 5.99 µM (active); in [2], 4.57 µM (active); in assay [3], 8.07 µM (active); in [4] it was 5.83 µM (active); in assay [5], 5.31 µM (active); in assay [6], 11.8 µM (active). Moreover, the AC50 in assay [7] is 2.89 µM (active); in assay [8], 5.35 µM (active); in [9] it was 5.06 µM (active); in [10] it was 5.36 µM (active).

`CCC(C)(C)C1CCC(O)CC1` (stereo not given): the result in [1], in [2], in [3], in assay [4], in assay [5] and in assay [6] was inactive. Besides, the result in [7], in assay [8], in assay [9] and in [10] was inactive.

Consider `CCCCCCCCCCCCc1ccccc1S(=O)(=O)O`, for which the outcome in [1], in assay [2], in assay [3], in [4], in assay [5] and in [6] was inactive. Besides, the outcome in [7], in assay [8], in assay [9] and in assay [10] was inactive.

Take `CCCCCCC(=O)O`: the outcome in [1], in assay [2], in assay [3], in assay [4], in assay [5] and in assay [6] was inactive. For the same molecule, the outcome in assay [7], in assay [8], in assay [9] and in [10] was inactive.

One may read the AC50 as the concentration at which the activity in the assay is half-maximal.
